According to PubChem BioAssay (NCI):
“And” between values parts separate entries of the source, which are not always exact repeats. Identical values can stand only once. About 79,000 compounds went through this panel and 15% of them were active in at least one assay; those are over-represented in the sample as a whole. The source made the active and inactive calls. No stated cut-off is given here; in the data, active means growth inhibition above about 70%; inactive means the rest.

Assays:
[1] = NCI Yeast Anticancer Drug Screen. Data for the rad50 strain (AID 155);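 further: 0% = growth of vehicle-only cultures of the same strain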; settings: S. cerevisiae rad50 strain growth inhibition; at 50.0 µM; hits give high values
In short: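 Yeast carrying a defined DNA repair defect were exposed to test compounds, and growth was compared with vehicle-treated controls to give percent inhibition.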

[2] = NCI Yeast Anticancer Drug Screen. Data for the mec2-1 strain (AID 157); settings: S. cerevisiae mec2-1 strain, at 50.0 µM, hits give high values
In short: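 Strain: mec2-1 (DNA repair/cell cycle alteration). Compound exposure, then growth measured; inhibition expressed relative to vehicle.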

[3] = NCI Yeast Anticancer Drug Screen. Data for the sgs1 mgt1 strain (AID 161);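 further: 0% = growth of cultures given vehicle only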; settings: S. cerevisiae sgs1 mgt1 strain, at 50.0 µM, hits give high values
In short: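 Mutant yeast exposed to compound; growth scored against vehicle-only wells.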

[4] = NCI Yeast Anticancer Drug Screen. Data for the cln2 rad14 strain (AID 165);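 further: 0% = growth equal to vehicle treated cultures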; settings: S. cerevisiae cln2 rad14 strain, at 50.0 µM, hits give high values
In short: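 Compounds are applied to the cln2 rad14 yeast strain, and growth is then compared with that of vehicle-treated cultures to give inhibition.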

[5] = NCI Yeast Anticancer Drug Screen. Data for the bub3 strain (AID 167); settings: S. cerevisiae bub3 mutant strain, at 50.0 µM, hits give high values
In short: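 Compounds were applied to a genetically altered yeast strain carrying a cell-cycle control defect. Growth inhibition was scored against vehicle-treated controls.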

[6] = NCI Yeast Anticancer Drug Screen. Data for the mlh1 rad18 strain (AID 175); settings: S. cerevisiae mlh1 rad18 strain growth inhibition; at 50.0 µM; hits give high values
In short: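 Read-out is yeast growth inhibition, calculated against vehicle-only controls. The compound was applied to a strain engineered with DNA damage repair alterations.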

Measured: growth inhibition

CN1CCC(C(O)(c2ccccc2)c2ccccc2)CC1
inactive: [1] -1.95% | [2] -11.3% | [3] 12.3% | [4] -39.1% | [5] -6.45% | [6] -25.4%

COc1cc(C(CN)N(C)C)cc(OC)c1OC (stereo not given)
inactive: [1] -42.6% | [2] -48.7% | [3] -14.9% | [4] 14.4% | [5] -0.9% | [6] -8.65%

OC1=C2CCCCCC2=[N+]2CCCCC2C1 (stereo not given)
inactive: [1] 19.1% | [2] 33.6% | [3] 52.5% | [4] -1.6% | [5] 32.2%
active: [6] 70.8%

CCCCCCCCCCCCC(=O)O.[Pb]
inactive: [1] 1.45% | [2] 10.2% | [3] -14.4% | [4] 24.2% | [5] -2.05% | [6] 3.35%

CC(C)OP(=O)(OC(C)C)C(=O)Nc1cc(Cl)ccc1Cl
inactive: [1] -23.5% | [2] 14.6% | [3] -6.35% | [4] -31% | [5] 15% | [6] -0.15%

CC1(C)OC(C=O)C2CC(=O)c3c(O)cccc3C2(C)O1 (stereo not given)
inactive: [1] 33.4% | [2] -1.45% | [3] 12.9% | [4] -4.15% | [5] 11.9% | [6] 0.35%

COP(=O)(OC)C1(C(C)(C)C)CO1 (stereo not given)
inactive: [1] -1.75% | [2] -4.9% | [3] 0.65% | [4] -23.1% | [5] -11.6% | [6] 0.5%

COc1ccc2c(c1O)[C@@]13CCN(C)[C@@H](C2)[C@H]1CC(C)C(=O)C3 (stereo not given in full)
inactive: [1] 5.65% | [2] -30.6% | [3] 8.55% | [4] 17.2% | [5] -0.6% | [6] -2.5%

Cc1ccc([As]=[As]c2ccc(C)cc2N)c(N)c1 (stereo not given)
inactive: [1] -12.3% | [2] -2.8% | [3] -3.95% | [4] -9.95% | [5] 9.05% | [6] -9.6%

CC[CH2][Sn](=[O])[CH2]c1ccccc1
inactive: [1] 11.9% | [2] 24.6% | [3] 13.6% | [4] 8.9% | [5] 17.5% | [6] -44.5%

CCOC(=O)C1=C(OC(OCC)C(CC)[Se]c2ccccc2)CCC1 (stereo not given)
inactive: [1] 50.4% | [2] 10.6% | [3] 40% | [4] 22.4% | [5] 22.7% | [6] 39.9%

CC(C)[N+](C)(CCC(C(=O)N(C)C)(c1ccccc1)c1ccccc1)C(C)C
inactive: [1] 18.6% | [2] -1.55% | [3] 4.7% | [4] 13.3% | [5] -16% | [6] 24.4%

O=P1(c2ccccc2)NC2CCCCC2N1 (stereo not given)
inactive: [1] 24.2% | [2] -8.05% | [3] -5.3% | [4] -87% | [5] -0.9% | [6] 2.95%

CNC1(c2ccccc2)CC1
inactive: [1] 24.9% | [2] -12.2% | [3] 0.95% | [4] -60.9% | [5] 15.2% | [6] -7.05%

CC[C@@]1(O)C(=O)OCc2c1c(Cl)c1n(c2=O)Cc2cc3ccccc3nc2-1
inactive: [1] -21.1% | [2] -23.9% | [3] -5.85% | [4] 17.7% | [5] -28.5% | [6] -70%

O=C(Cl)c1cc([N+](=O)[O-])cc([N+](=O)[O-])c1
inactive: [1] 48.1% | [2] 26.1% | [3] 45.9% | [4] -10.2% | [5] -1.6% | [6] 46.6%

COc1cc2c(cc1OC)[N+]1(C)CCC3OCCC4C[N+]5(C)CCC26C5CC4C3C61 (stereo not given)
inactive: [1] 6.15% | [2] 3.45% | [3] 2.75% | [4] -6% | [5] -6.6% | [6] -13.3%

O=C1CCC(=O)N1[N+](=O)[O-]
inactive: [1] -17.2% | [2] -10.2% | [3] -18.8% | [4] 2.95% | [5] -2.45% | [6] -16%

Cc1cc(NN=O)nc(C)n1
inactive: [1] -3.05% | [2] -4.05% | [3] -1.35% | [4] -14.4% | [5] -1.8% | [6] 5.7%

CCOC(=O)C(C(=O)OCC)c1ccccc1
inactive: [1] 7.05% and 25.4% | [2] -11% and 12.9% | [3] 11.7% and 11.1% | [4] 2.4% and 3.75% | [5] 40.4% and 23.1% | [6] -0.15% and 9.55%

N#CCCCCCBr
inactive: [1] 1.05% | [2] -19.1% | [3] 23% | [4] 10.8% | [5] 17.9% | [6] 19.4%

CCOC(=O)C(C)Br (stereo not given)
inactive: [1] 15% | [2] 5.3% | [3] 28.3% | [4] -24.7% | [5] 44.6% | [6] -8.2%

O=[N+]([O-])c1ccc(SCl)c([N+](=O)[O-])c1
inactive: [1] 31.9% | [2] 11.1% | [3] 18.8% | [4] 14.6% | [5] 31.9% | [6] 17.9%

CCOC(CNCc1cccnc1)OCC
inactive: [1] -20.7% | [2] -10.6% | [3] -23.6% | [4] 5.9% | [5] -13.7% | [6] -17.3%

ClCCN(CCCl)c1ccc(-c2csc(Cc3ccccc3)n2)cc1
inactive: [1] -2% | [2] -7.35% | [3] -2.7% | [4] -20% | [5] -4.3% | [6] -19.9%

O=C1CC(c2ccccc2)n2cccc21 (stereo not given)
inactive: [1] 8.1% | [2] 2.2% | [3] 4.85% | [4] 24.8% | [5] -8.95% | [6] -27.8%

CC(C)N1COC2Cc3ccccc3CC21 (stereo not given)
inactive: [1] -7.15% | [2] 1.65% | [3] -29% | [4] 10.1% | [5] -20.2% | [6] -16.9%

CCC(C)C1(CCc2ccccc2)C(=O)NC(=O)NC1=O (stereo not given)
inactive: [1] -2.8% | [2] -14.7% | [3] 3.55% | [4] -31.3% | [5] 10.4% | [6] -0.65%

CCC(C)(C)OC(=O)CCl
inactive: [1] -0.25% | [2] 1.25% | [3] 7.8% | [4] 5.2% | [5] 36.7% | [6] -5.15%

O=C(Nc1ccc(S(=O)(=O)Nc2ccc(N=Nc3ccc(N=Nc4ccccc4)cc3)cc2)cc1)C(N1CC1)(N1CC1)N1CC1
inactive: [1] 30.4% | [2] -9.5% | [3] 3.95% | [4] 9.05% | [5] -3.8% | [6] -7.35%

CCOP(=O)(NC(C)C)OCC
inactive: [1] -4.55% | [2] -18.6% | [3] -2.8% | [4] 16.9% | [5] 6.8% | [6] -1.8%

CN(CC(N)=O)C(=O)N(CCCl)N=O
inactive: [1] 7.8% | [2] 1.6% | [3] -11.5% | [4] -18.7% | [5] 1.55% | [6] -41.5%

C[CH2][Sn](=[O])[c]1ccccc1
inactive: [1] -21.9% | [2] -17.6% | [3] 3.3% | [4] 10.3% | [5] -0.9% | [6] -23.4%

O=[N+]([O-])c1ccc(Cl)c(Cl)c1
inactive: [1] 20.9% | [2] -4.6% | [3] -8.5% | [4] -37.5% | [5] -5% | [6] 26.1%

CN(C)/N=C(\CCN1CCCC1)CC(c1ccccc1)c1c(O)c2ccccc2oc1=O (stereo not given)
inactive: [1] 55% | [2] 35.6% | [3] 63.1% | [4] 48% | [5] 49.9% | [6] 50.3%

c1cc[c]([Sn]2([c]3ccccc3)[O]CCNCC[O]2)cc1
inactive: [1] -13.1% | [2] -14.4% | [3] 10.4% | [4] -14.9% | [5] -48.7% | [6] -74.4%

CC(=O)C1(c2ccccc2)CCNCC1
inactive: [1] -1% | [2] -13.1% | [3] 10.6% | [4] 11.9% | [5] -3.9% | [6] -3.35%

CC(N)c1ccccc1 (stereo not given)
inactive: [1] -5.95% and 39.2% | [2] -6.55% and 3% | [3] 11% and 28% | [4] -23.1% and 17.1% | [5] -10.3% and 38.8% | [6] 2.8% and 37.6%

CC(N)Cc1ccc(Cl)cc1 (stereo not given)
inactive: [1] 14.5% | [2] -0.3% | [3] 1.9% | [4] -15.6% | [5] -14.9% | [6] 3.6%

O=NNc1cnccn1
inactive: [1] -15.2% and -8.45% | [2] -23.9% and 1.5% | [3] -37.5% and -16.6% | [4] -3.8% and 4.05% | [5] -19% and -18.5% | [6] -8.25% and -21.2%
